The source of these data is PubChem BioAssay (EPA / NIEHS).

Records with an inconclusive call do not appear. Calls of active or inactive are those of the source. How the source made its calls: active means hit-call score of the fitted dose curve at least 0.9, where 1 is the maximum; inconclusive means response in the unintended direction; inactive means score below 0.9.

The term AC50 denotes the midpoint of the concentration-response curve, whichever way the signal moves.

The target of test [1] is rat Catechol-O-Methyl Transferase (COMT), Comt (gene 24267) (UniProt P22734). Description: NVS_ENZ_rCOMT: NovaScreen (NVS) Enzymatic Assay for rat Catechol-O-Methyl Transferase (COMT) (AID 2283235). In outline: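 Cell-free enzyme activity with protein extracted from rat dorsal striatum, measured by HPLC with absorbance detection. Compounds screened at 25 uM in duplicate; actives then run in concentration-response up to 50 uM, loss of signal versus DMSO.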
rat Catechol-O-Methyl Transferase (COMT), Comt (gene 24267), sequence (P22734 whole entry, looked up): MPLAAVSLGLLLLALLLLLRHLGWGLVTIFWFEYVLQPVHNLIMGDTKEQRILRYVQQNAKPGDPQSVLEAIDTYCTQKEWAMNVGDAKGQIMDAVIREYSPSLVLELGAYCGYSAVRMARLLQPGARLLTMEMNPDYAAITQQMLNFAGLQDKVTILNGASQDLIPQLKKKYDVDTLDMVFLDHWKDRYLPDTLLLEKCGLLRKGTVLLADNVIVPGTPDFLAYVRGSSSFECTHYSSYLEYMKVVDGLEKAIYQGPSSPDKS

In test [2] the target is rat Constitutive Nitric Oxide Synthase (CNOS), Nos1 (gene 24598) (UniProt P29476). Description: NVS_ENZ_rCNOS: NovaScreen (NVS) Enzymatic Assay for rat Constitutive Nitric Oxide Synthase (CNOS) (AID 2283236). In outline: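 Enzyme activity in rat brain membrane preparation, read 1 h after dosing by filter-based radiometric scintillation counting. Primary screen in duplicate at 25 uM; actives (e.g., ≥30% inhibition) then run in concentration-response up to 50 uM.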
rat Constitutive Nitric Oxide Synthase (CNOS), Nos1 (gene 24598), sequence (P29476 whole entry, looked up): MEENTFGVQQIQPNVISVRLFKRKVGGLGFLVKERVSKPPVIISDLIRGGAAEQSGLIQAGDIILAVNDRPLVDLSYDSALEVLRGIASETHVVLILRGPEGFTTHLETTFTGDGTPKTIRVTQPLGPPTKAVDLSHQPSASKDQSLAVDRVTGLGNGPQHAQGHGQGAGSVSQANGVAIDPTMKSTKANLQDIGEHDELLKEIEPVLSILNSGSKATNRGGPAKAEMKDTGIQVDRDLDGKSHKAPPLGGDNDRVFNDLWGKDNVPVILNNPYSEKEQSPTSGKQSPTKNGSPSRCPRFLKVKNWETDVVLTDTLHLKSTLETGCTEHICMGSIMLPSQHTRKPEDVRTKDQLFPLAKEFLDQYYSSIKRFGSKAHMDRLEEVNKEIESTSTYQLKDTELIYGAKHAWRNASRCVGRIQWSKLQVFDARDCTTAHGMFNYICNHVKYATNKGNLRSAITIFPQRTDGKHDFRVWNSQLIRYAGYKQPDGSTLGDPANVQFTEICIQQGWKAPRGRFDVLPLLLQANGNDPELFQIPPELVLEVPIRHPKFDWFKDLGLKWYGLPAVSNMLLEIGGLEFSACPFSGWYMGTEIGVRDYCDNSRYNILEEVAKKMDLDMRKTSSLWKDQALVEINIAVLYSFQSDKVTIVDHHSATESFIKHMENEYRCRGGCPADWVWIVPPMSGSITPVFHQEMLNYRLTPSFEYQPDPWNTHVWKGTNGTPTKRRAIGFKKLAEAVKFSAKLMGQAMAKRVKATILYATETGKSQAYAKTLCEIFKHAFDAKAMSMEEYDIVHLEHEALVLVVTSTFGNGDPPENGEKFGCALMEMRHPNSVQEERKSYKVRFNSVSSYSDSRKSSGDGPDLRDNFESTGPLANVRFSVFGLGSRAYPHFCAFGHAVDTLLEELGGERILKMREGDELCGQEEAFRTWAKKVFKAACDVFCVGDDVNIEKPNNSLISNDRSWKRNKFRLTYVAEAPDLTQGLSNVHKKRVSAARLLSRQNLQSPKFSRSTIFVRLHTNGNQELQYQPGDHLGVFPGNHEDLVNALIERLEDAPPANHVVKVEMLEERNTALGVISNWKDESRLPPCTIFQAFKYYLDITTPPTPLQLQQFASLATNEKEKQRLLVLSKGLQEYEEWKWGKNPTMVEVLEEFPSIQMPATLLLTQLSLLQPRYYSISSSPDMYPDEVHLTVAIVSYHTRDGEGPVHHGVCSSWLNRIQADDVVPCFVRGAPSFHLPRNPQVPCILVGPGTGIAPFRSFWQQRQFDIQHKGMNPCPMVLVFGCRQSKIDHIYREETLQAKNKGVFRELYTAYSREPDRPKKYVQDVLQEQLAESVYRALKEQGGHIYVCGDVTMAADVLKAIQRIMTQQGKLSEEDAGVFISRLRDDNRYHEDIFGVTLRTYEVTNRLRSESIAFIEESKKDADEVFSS

The target of test [3] is bovine Dopamine Receptor (DR), Non-selective Binding, DRD1 (gene 281125) (UniProt Q95136). Description: NVS_GPCR_bDR_NonSelective: NovaScreen (NVS) G Protein-Coupled Receptor Assay for bovine Dopamine Receptor (DR), Non-selective Binding (AID 2283241). In outline: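 Bovine striatal membranes; radioligand displacement read by filtration and scintillation counting 1 h after dosing, loss of signal vs DMSO. Screened in duplicate at 25 uM, then concentration-response for hits.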
bovine Dopamine Receptor (DR), Non-selective Binding, DRD1 (gene 281125), sequence (Q95136 whole entry, looked up): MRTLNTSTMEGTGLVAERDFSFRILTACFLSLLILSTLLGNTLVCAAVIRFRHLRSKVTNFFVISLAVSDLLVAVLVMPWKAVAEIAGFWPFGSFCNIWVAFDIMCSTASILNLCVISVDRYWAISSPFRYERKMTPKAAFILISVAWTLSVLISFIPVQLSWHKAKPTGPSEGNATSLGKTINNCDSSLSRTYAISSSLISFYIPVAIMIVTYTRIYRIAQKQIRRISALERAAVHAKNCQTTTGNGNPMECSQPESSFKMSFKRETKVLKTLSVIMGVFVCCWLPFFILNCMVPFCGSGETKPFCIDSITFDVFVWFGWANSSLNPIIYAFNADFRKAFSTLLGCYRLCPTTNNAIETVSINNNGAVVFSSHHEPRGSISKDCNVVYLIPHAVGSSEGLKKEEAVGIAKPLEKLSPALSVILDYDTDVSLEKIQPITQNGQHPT

Test [4] deals with bovine Histamine 1 Receptor (H1), gene 281231. Description: NVS_GPCR_bH1: NovaScreen (NVS) G Protein-Coupled Receptor Assay for bovine Histamine 1 Receptor (H1) (AID 2283246). In outline:
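Radioligand displacement on bovine cerebellar membranes, 1 h after dosing, filter-based scintillation read-out; loss of signal vs DMSO. Duplicate single-concentration screen at 25 uM, then concentration-response up to 50 uM for hits.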

Test [5] deals with guinea pig Muscarinic, Peripheral (Mperiperal) Receptor, Non-selective Binding, gene 100379235. In words: NVS_GPCR_gMPeripheral_NonSelective: NovaScreen (NVS) G Protein-Coupled Receptor Assay for guinea pig Muscarinic, Peripheral (Mperiperal) Receptor, Non-selective Binding (AID 2283250). In outline: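 Guinea pig bladder membranes, radioligand binding read 1 h after dosing by filter scintillation counting; loss of signal vs DMSO. Primary duplicate screen at 25 uM, then concentration-response up to 50 uM.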

Test [6] deals with rat Monoamine Oxidase, MAO-A, Peripheral (MAOAP), gene 29253. Description: NVS_ENZ_rMAOAP: NovaScreen (NVS) Enzymatic Assay for rat Monoamine Oxidase, MAO-A, Peripheral (MAOAP) (AID 2283237). In outline:
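Rat liver mitochondrial membranes served as the MAO-A source, with enzyme activity measured by radiometric scintillation counting 1.17 hours after dosing. Loss of signal was fitted against DMSO; primary screen used 25 uM in duplicate, follow-up used concentration series.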

For test [7], the system named is rat Monoamine Oxidase, MAO-A, Central (MAOAC), gene 29253. Description: NVS_ENZ_rMAOAC: NovaScreen (NVS) Enzymatic Assay for rat Monoamine Oxidase, MAO-A, Central (MAOAC) (AID 2283243).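 Further: potency refers to inhibition seen as signal drop below DMSO baseline.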 In outline:
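Rat brain tissue extract used as enzyme source in a cell-free radiometric assay, read by scintillation counting 1.5 hours after dosing. Loss of signal relative to DMSO baseline scored; primary screen at 25 uM in duplicate, actives followed up in concentration series.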

The test system of test [8] is bovine Angiotensin II Receptor Type 2 (AT2), gene 407157. Description: NVS_GPCR_bAT2: NovaScreen (NVS) G Protein-Coupled Receptor Assay for bovine Angiotensin II Receptor Type 2 (AT2) (AID 2283240). In outline:
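Radioligand displacement on bovine cerebellar membranes, 1 hour incubation, filter-based scintillation counting; loss of signal vs DMSO. Duplicate single-point screen at 25 uM, then concentration-response to 50 uM maximum.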

The nature of test [9]: NVS_GPCR_bNPY_NonSelective: NovaScreen (NVS) G Protein-Coupled Receptor Assay for bovine Neuropeptide Y (NPY) Receptor, Non-selective Binding (AID 2283245). In outline: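 Bovine hippocampal membranes incubated 1 hour with radioligand and test chemical. Bound ligand measured by filter-based scintillation counting. Single-concentration screen at 25 uM in duplicate, then concentration-response up to 50 uM.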

Test [10] relates to guinea pig Leukotriene B4 Receptor (LTB4), gene 100379538. In words: NVS_GPCR_gLTB4: NovaScreen (NVS) G Protein-Coupled Receptor Assay for guinea pig Leukotriene B4 Receptor (LTB4) (AID 2283247). In outline:
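Radioligand displacement on guinea pig spleen membranes, filter-based scintillation counting 2 h after dosing. Primary duplicate single point at 25 uM; hits over threshold (e.g. 30% inhibition) run in concentration-response up to 50 uM, DMSO baseline.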

The target in test [11] is guinea pig Leukotriene D4 Receptor (LTD4), CYSLTR1 (gene 100135514) (UniProt Q2NNR5). In words: NVS_GPCR_gLTD4: NovaScreen (NVS) G Protein-Coupled Receptor Assay for guinea pig Leukotriene D4 Receptor (LTD4) (AID 2283248). In outline:
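Radioligand displacement on guinea pig lung membranes, 1 h incubation, filtration and scintillation counting; DMSO as negative control. Duplicate 25 uM primary screen, then singleton concentration-response up to 50 uM.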

The target in test [12] is Adenosine receptor A1 (Bos taurus) (UniProt P28190). In words: NVS_GPCR_bAdoR_NonSelective: NovaScreen (NVS) G Protein-Coupled Receptor Assay for bovine Adenosine Receptor (AdoR), Non-selective Binding (AID 2283244). In outline:
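Bovine striatal membranes, radioligand displacement binding, 1 h after dosing, filter-based scintillation counting. Screened in duplicate at 25 uM, then concentration-response up to 50 uM; loss of specific binding relative to DMSO.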

The target in test [13] is rat Monoamine Oxidase, MAO-B, Central (MAOBC), Maob (gene 25750) (UniProt P19643). In words: NVS_ENZ_rMAOBC: NovaScreen (NVS) Enzymatic Assay for rat Monoamine Oxidase, MAO-B, Central (MAOBC) (AID 2283238). In outline:
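Compounds were first tested in duplicate at 25 uM against MAO-B from rat brain tissue; those passing the inhibition threshold were retested in concentration series up to 50 uM. Radiodetection by scintillation counting at 1.17 h, analysed against DMSO baseline.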

For test [14], the target named is rat Monoamine Oxidase, MAO-B, Peripheral (MAOBP), Maob (gene 25750) (UniProt P19643). Description: NVS_ENZ_rMAOBP: NovaScreen (NVS) Enzymatic Assay for rat Monoamine Oxidase, MAO-B, Peripheral (MAOBP) (AID 2283242).
rat Monoamine Oxidase, MAO-B, Peripheral (MAOBP), Maob (gene 25750), sequence (P19643 whole entry, looked up): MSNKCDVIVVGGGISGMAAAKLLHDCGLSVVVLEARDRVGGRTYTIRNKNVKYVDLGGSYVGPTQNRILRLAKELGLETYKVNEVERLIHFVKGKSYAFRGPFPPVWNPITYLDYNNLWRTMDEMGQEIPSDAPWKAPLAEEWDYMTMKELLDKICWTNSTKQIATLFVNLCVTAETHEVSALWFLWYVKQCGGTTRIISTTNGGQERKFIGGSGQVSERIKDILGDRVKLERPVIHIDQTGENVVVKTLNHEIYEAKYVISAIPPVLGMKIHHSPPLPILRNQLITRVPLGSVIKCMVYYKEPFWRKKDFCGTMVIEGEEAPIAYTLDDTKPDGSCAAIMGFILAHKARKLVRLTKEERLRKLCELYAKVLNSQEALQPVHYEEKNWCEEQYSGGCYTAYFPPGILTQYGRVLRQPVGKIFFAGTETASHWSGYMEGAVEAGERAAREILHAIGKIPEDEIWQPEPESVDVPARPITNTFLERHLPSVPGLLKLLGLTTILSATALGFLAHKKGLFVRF

Adenosine receptor A1 (Bos taurus), sequence (P28190 whole entry, looked up): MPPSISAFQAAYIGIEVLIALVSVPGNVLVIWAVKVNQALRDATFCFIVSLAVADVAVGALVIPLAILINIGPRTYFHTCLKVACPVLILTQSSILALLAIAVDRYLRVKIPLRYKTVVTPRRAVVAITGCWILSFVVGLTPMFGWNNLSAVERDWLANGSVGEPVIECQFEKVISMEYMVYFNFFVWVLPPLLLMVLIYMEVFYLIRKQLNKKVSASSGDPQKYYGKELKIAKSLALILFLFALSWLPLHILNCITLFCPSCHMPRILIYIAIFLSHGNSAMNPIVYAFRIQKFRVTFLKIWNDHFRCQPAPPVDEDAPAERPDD
rat Monoamine Oxidase, MAO-B, Central (MAOBC), Maob (gene 25750), sequence (P19643 whole entry, looked up): as the sequence (P19643 whole entry, looked up) above
guinea pig Leukotriene D4 Receptor (LTD4), CYSLTR1 (gene 100135514), sequence (Q2NNR5 whole entry, looked up): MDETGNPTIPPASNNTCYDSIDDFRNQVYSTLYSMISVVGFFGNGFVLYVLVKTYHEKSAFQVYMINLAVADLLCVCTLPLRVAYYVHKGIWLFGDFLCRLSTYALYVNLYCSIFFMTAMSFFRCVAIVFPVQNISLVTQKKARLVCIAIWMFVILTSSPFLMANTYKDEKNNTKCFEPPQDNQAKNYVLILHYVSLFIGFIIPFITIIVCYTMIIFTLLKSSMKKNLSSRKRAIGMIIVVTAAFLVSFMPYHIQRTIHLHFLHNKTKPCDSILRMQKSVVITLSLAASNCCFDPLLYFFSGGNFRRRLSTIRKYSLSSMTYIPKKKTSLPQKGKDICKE

Regarding `CN(C)[C@@H]1C(=O)C(C(N)=O)=C(O)[C@@]2(O)C(=O)C3=C(O)c4c(O)cccc4[C@@](C)(O)[C@H]3C[C@@H]12`, in test [1], the AC50 is 2.73 µM (active).

Regarding `CCOC(=O)[C@]1(c2ccccc2)Oc2ccccc2[C@@H]1N`, the outcome in test [2] was inactive. Further, the AC50 in test [3] was 1.04 µM (active); in test [4], 7.49 µM (active); in test [5], 13.3 µM (active).

As to `COP(=S)(OC)SCN1C(=O)c2ccccc2C1=O`, the AC50 in test [2] was 3.44 µM (active).

`CN(C)c1ccc(C(=O)c2ccc(N(C)C)cc2)cc1`: the AC50 in test [6] is 7.24 µM (active); in test [7], 5.33 µM (active).

Consider `CC(C)(O)c1cnn2c(-c3ccc(F)c(-c4c(F)cccc4C#N)c3)cnc2n1`, for which, in [6], the result was inactive.

Take `CCC[CH2][Sn]([Cl])([CH2]CCC)[CH2]CCC`: the AC50 in test [8] was 18.2 µM (active); in test [3], 9.14 µM (active); in test [9] it was 3.07 µM (active); in test [10], 15.8 µM (active); in [11] it was 1.86 µM (active); in test [5], 9.81 µM (active).

As for `O=[N+]([O-])C(Br)(CO)CO`, the AC50 in [12] is 16.5 µM (active).

Turning to `CCCCCCCCn1sccc1=O`, the molecule was classed as inactive in test [9].

With `Cc1cc(N=Nc2ccccc2C)ccc1N`, the half-maximal activity concentration (AC50) in [1] was 0.643 µM (active); in test [13], 25 µM (active). Moreover, the result in [14] and in test [4] was inactive.

With `Nc1cc(Cl)cc(C(=O)O)c1Cl`, the call in [14] was inactive.

Turning to `CCOc1cccc(C2(N3CCN(c4ccccc4)CC3)CCC(C)CC2)c1` (centres undefined), the AC50 in test [6] was 13.7 µM (active); in test [7] it was 4.53 µM (active). Also, the outcome in [12] was inactive.

Regarding `Oc1ccc2ccc3cccc4ccc1c2c34`, the results for the AC50 in [1], in [6] and in test [7] were 25 µM (active), 1.18 µM (active) and 0.255 µM (active), respectively.

As for `CO[C@@H]1[C@H](OC(=O)NC(=O)CCl)CC[C@]2(CO2)[C@H]1[C@@]1(C)O[C@@H]1CC=C(C)C`, the call in test [14] was inactive.
